SMN2 splice enh – qHTS Assay for Enhancers of SMN2 Splice Variant Expression; HEK293 SMN2-luciferase splicing reporter, luminescence, 30-36 h; 210,000 tested, 2.8% active; Potency, µM (top dose mostly 46.1 µM), most hits filed as activators; AID 1458, 2008; further: nearly all actives have a fitted effect of over 55% in size
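HEK293 cells carry an SMN2 minigene-luciferase reporter in which exon 7 inclusion puts luciferase in frame. Cells were seeded at 2000 cells/well, attached for 10-12 hours, then exposed to compounds for 30-36 hours at 37C before ONE-Glo luminescence.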
FLuc counter – qHTS profiling assay for firefly luciferase inhibitor/activator using purifed enzyme and Km concentrations of substrates (counterscreen for miR-21 project); 360,000 tested, 6.9% active; purified FLuc, Km substrates, luminescence inhibition; Potency, µM (doses to about 57.5 µM), usual class: inhibitors; further: nearly all actives have a fitted effect of over 55% in size
Target sequence (P08659 whole entry, looked up): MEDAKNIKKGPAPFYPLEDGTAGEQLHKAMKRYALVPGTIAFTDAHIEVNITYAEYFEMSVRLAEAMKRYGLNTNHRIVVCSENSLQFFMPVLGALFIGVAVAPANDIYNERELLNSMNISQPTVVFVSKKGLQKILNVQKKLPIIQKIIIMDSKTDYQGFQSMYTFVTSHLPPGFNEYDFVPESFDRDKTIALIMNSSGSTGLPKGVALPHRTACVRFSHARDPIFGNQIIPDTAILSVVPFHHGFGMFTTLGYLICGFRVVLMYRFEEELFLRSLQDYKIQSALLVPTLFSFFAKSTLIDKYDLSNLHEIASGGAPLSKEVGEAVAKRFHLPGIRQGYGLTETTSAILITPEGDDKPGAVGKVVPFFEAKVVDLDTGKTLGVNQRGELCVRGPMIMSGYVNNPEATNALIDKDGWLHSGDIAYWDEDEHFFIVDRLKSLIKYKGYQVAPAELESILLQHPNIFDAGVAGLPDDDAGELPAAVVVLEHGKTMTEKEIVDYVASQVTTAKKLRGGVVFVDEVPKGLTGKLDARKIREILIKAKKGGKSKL
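Biochemical qHTS of compounds, final roughly 60 µM downward over six points, against 10 nM purified firefly luciferase using Km concentrations of substrates (10 uM D-luciferin, 10 uM ATP) in Tris acetate pH 7.5 buffer; luminescence output.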
ELG1 genotoxic – qHTS screen for small molecules that induce genotoxicity in human embryonic kidney (HEK293T) cells expressing luciferase-tagged ELG1. HEK293T ELG1-luciferase reporter, luminescence, 16 h. 330,000 tested, 1.3% active. Potency, µM (top dose mostly 46 µM), actives largely listed as activators; further: nearly all actives have a fitted effect of over 60% in size
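ELG1-luciferase HEK293T cells, 2,000/well; compound pinned in; 16 hr, 37 °C, 5% CO2; ONE-Glo, 30 min RT; luminescence on CCD imager.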
Rab9 prom act – qHTS Assay for Rab9 Promoter Activators; Huh7 Rab9 promoter-luciferase reporter, luminescence, 24 h; Potency, µM (series often up to 9.22 µM), hits mostly activators; 320,000 tested, 2.8% active; AID 485297, 2010; further: nearly all actives have a fitted effect of over 60% in size
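Steps: seed 1500 Huh7 Rab9-luc cells per well, rest 2 h at 37 °C; add compound in DMSO; incubate 24 h; add luciferase reagent, 10 min ambient; read luminescence.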
ELG1 DNA repair – qHTS screen for small molecules that inhibit ELG1-dependent DNA repair in human embryonic kidney (HEK293T) cells expressing luciferase-tagged ELG1. AID 504467, 2011. Potency, µM (highest dose often 46.1 µM), most hits filed as inhibitors. 330,000 tested, 2.3% active. HEK293T ELG1-luciferase reporter, luminescence, 16 h; DNA damage induced by 5-fluorouridine; further: nearly all actives have a fitted effect of over 55% in size
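Quantitative HTS, concentration-response format. 2,000 cells/well co-treated with 5-fluorouridine and compound, 16 hr in 5% CO2 at 37 °C; ONE-Glo luminescence read after 30 min.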
NPC1 prom act – qHTS Assay for NPC1 Promoter Activators; Huh7 NPC1 promoter luciferase reporter, 24 h; Potency, µM (top dose mostly 9.22 µM), hits mostly activators; 320,000 tested, 2.4% active; AID 485313, 2010; further: nearly all actives have a fitted effect of over 60% in size
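In 1536-well qHTS, Huh7 cells harboring an NPC1 promoter–luciferase construct received compound for 24 h; activation was quantified by luminescence following luciferase reagent addition.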
Each line names hits and unclear results; the compound was inactive in the other large screens. This is a sample that favours compounds with a hit; in the whole collection about 9.2% have one here. The call rests on the fitted dose curve; in most records, active means well fitted curve in the direction sought with a large enough effect; inconclusive means small, poorly fitted or top-dose-only effect, or another doubt; inactive means no such curve, though single readings can be large; an effect the other way counts as inactive or inconclusive.

Cc1cc(C)cc(C(=O)Nc2c(C(=O)Nc3ccccc3F)oc3ccccc23)c1	SMN2 splice enh inconclusive (no result: ELG1 genotoxic, Rab9 prom act, ELG1 DNA repair, NPC1 prom act)
CCCNC(=O)c1oc2ccc3c(c2c1C)C=CC(C)(C)O3	FLuc counter 10.7µM, ELG1 genotoxic inconclusive, Rab9 prom act 3.55µM, ELG1 DNA repair inconclusive, NPC1 prom act inconclusive (no result: SMN2 splice enh)
O=C(Cc1ccc(Cl)c(Cl)c1)Nc1cccc(S(=O)(=O)N2CCOCC2)c1	ELG1 DNA repair inconclusive
O=C(c1cncc(Br)c1)N1CCc2ccccc2C1	ELG1 DNA repair 5.8µM
O=C(NCCNC(=O)c1ccccc1Br)c1ccccc1Br	none (no result: SMN2 splice enh)
Nc1cc(S(=O)(=O)N2CCOCC2)ccc1Oc1cccc(Br)c1	none (no result: SMN2 splice enh)
CCOC(=O)c1ccccc1NC(=O)c1cn(CC(C)C)c(=O)c2cc(OC)c(OC)cc12	none (no result: ELG1 genotoxic, Rab9 prom act, ELG1 DNA repair, NPC1 prom act)
Cc1ccc(NC(=O)c2sccc2C)nc1	FLuc counter 12µM, ELG1 genotoxic 2.91µM, Rab9 prom act 0.501µM, ELG1 DNA repair inconclusive, NPC1 prom act 0.891µM (no result: SMN2 splice enh)
COc1ccc(-c2csc3nc(C)nc(N4CCN(C(C)=O)CC4)c23)cc1OC	none
Oc1c(Br)cc2oc3c(c2c1CNCc1ccccc1)CCCC3	none
COc1ccccc1-c1nnc(SCC(=O)Nc2ccc(N3CCOCC3)cc2)n1C	FLuc counter 19µM, ELG1 DNA repair inconclusive (no result: SMN2 splice enh)
O=C(CSc1nc2ccsc2c(=O)n1NC(=O)c1ccccc1)Nc1nccs1	SMN2 splice enh 20µM, ELG1 DNA repair inconclusive
CCOC(=O)c1c(C)nc2sc3c(=O)n(-c4ccc(C(C)=O)cc4)cnc3c2c1-c1ccc(Cl)cc1	ELG1 DNA repair 20.6µM
COc1ccc(CCN2C(=O)c3ccccc3NC2c2cc(Cl)c(O)c(OC)c2)cc1 (stereo unspecified)	ELG1 DNA repair 7.3µM (no result: SMN2 splice enh)
CCOC(=O)c1c(C)oc2nc(C)nc(NCC3CCN(Cc4ccc(C)cc4)CC3)c12	none (no result: SMN2 splice enh, ELG1 genotoxic, Rab9 prom act, ELG1 DNA repair, NPC1 prom act)
COc1cccc(/C=C/C(=O)NCc2cn3cc(Cl)ccc3n2)c1OC	FLuc counter inconclusive
O=C(c1cc(=O)[nH]c2ccccc12)N1CCN(S(=O)(=O)c2ccc(Cl)cc2)CC1	ELG1 DNA repair 23.1µM (no result: SMN2 splice enh)
Oc1ccc(/C=N/Nc2ccc3ccccc3c2)c(O)c1	FLuc counter 19µM, ELG1 DNA repair inconclusive
CCN(CC)S(=O)(=O)c1ccc(N2CCOCC2)c(NC(=O)c2ccc3ccccc3c2)c1	ELG1 DNA repair 14.6µM
O=C(CSc1nc2ccccc2c(=O)n1NC(=O)c1ccccc1)c1ccccc1	SMN2 splice enh inconclusive, FLuc counter 12µM, ELG1 genotoxic inconclusive, Rab9 prom act 3.5µM, ELG1 DNA repair inconclusive, NPC1 prom act inconclusive
COc1ccc(-c2csc(N3C(=N)SCC3=O)n2)cc1	SMN2 splice enh 1µM, FLuc counter 0.43µM, ELG1 genotoxic 1.6µM, Rab9 prom act 0.4µM, ELG1 DNA repair inconclusive, NPC1 prom act 0.45µM
CCn1c(=O)c2cc(C(=O)N(CC(C)C)CC(C)C)sc2c2ccccc21	none (no result: ELG1 genotoxic, Rab9 prom act, ELG1 DNA repair, NPC1 prom act)
CCn1c(C)nc2cc(C(=O)NNC(=O)CN(C)S(=O)(=O)c3ccc(NC(C)=O)cc3)ccc21	ELG1 DNA repair inconclusive (no result: SMN2 splice enh, FLuc counter, Rab9 prom act, NPC1 prom act)
CN(C)c1ccc(/C=N/NC(=O)c2nonc2N)cc1[N+](=O)[O-]	FLuc counter 12µM (no result: SMN2 splice enh)
CC1CCc2nc(NC(=O)COc3ccc(C(C)(C)C)cc3)sc2C1 (stereo unspecified)	none (no result: SMN2 splice enh, ELG1 genotoxic, Rab9 prom act, ELG1 DNA repair, NPC1 prom act)
CSc1nc(SCC(=O)O)c2c3c(sc2n1)COC(C)(C)C3	FLuc counter inconclusive, ELG1 DNA repair inconclusive (no result: SMN2 splice enh)
O=c1ccnc(SCc2ccc(Cl)cc2)[nH]1	none (no result: FLuc counter, ELG1 genotoxic, Rab9 prom act, ELG1 DNA repair, NPC1 prom act)
CC1=C(C(=O)NCc2ccccc2Cl)C2(CCCCCC2)OC1=O	none (no result: SMN2 splice enh, ELG1 genotoxic, Rab9 prom act, ELG1 DNA repair, NPC1 prom act)
